# In PubChem BioAssay (NCATS):
# Inconclusive results are not listed. The source made the active and inactive calls. Calls come from the whole dose curve; as a rule, active = well fitted cell-killing curve with a large enough effect; inconclusive = small, poorly fitted or top-dose-only effect, or effect the other way; inactive = no such curve, though single readings can be large or run the other way.
# Experiment: Quantitative High-Throughput drug screen in 47 multiple myeloma cell lines against the NCATS MIPE library collection: RPMI8226_ATCC cell viability assay (AID 1919871); note: nearly all actives have a fitted effect of over 30% in size
# Conditions: RPMI8226 myeloma viability, CellTiter-Glo ATP luminescence, 48 h; series mostly up to 45.8 µM
# Excerpt: PI: Beverly A. Mock Ph.D.
# Laboratory of Cancer Biology and Genetics,
# Center for Cancer Research, National Cancer Institute,
# National Institute of Health, Bethesda, Maryland
# Drug resistance and disease progression are common in multiple myeloma (MM) patients, underscoring the need for new therapeutic combinations. […] We hypothesized that effective combinations would reduce MYC expression and enhance p16 activity. […] These preclinical data identify potentially useful drug combinations for evaluation in drug-resistant MM and reveal potential mechanisms of combined drug sensitivity.
# Described herein is the primary MIPE qHTS used to cherrypick compounds. Validated compounds were then further tested for potential synergistic activiy.
# [1] Peat TJ, Gaikwad SM, Dubois W, Gyabaah-Kessie N, Zhang S, Gorjifard S, Phyo Z, Andres M, Hughitt VK, Simpson RM, Miller MA, Girvin AT, Taylor A, Williams D, D'Antonio N, Zhang Y, Rajagopalan A, Flietner E, Wilson K, Zhang X, Shinn P, Klumpp-Thomas C, McKnight C, Itkin Z, Chen L, Kazandijian D, Zhang J, Michalowski AM, Simmons JK, Keats J, Thomas CJ, Mock BA. Drug combinations identified by high-throughput screening promote cell cycle transition and upregulate Smad pathways in myeloma. Cancer Lett. 2023 Aug 1;568:216284. doi: 10.1016/j.canlet.2023.216284. Epub 2023 Jun 24. PMID: 37356470; PMCID: PMC10408729.
# SEQUENCE No. (e.g., 1, 2, 3, etc.); […] (e.g., Cells, Incubation, Reagent, etc.); VALUE and DESCRIPTION.
# 1; Cells; 5 uL; white, solid bottom 1536-well Greiner assay plate.
# 2; Compounds; 23 nL; Kalypsis pin tool (Wako USA) equipped with a 1536-well pin head to transfer to the assay plates.
# 3; Incubation; 48 hours; 37C incubation.
# 4; Reagent;5uL; CellTiter Glo (Promega).
# 5; Detector; 425V; Luminescence; Viewlux PerkinElmer.
# NOTES (numbers refer to Sequence numbers above)
# 1. The cell-based screening methods employed in this study were like those previously published. Briefly, the corresponding myeloma cell lines were screened in 1,536-well plates with 500 cells, 5-uL per well for inhibition of cell viability (assessed by measuring ATP levels with CellTiterGlo).
# 2. NCATS MIPE 4.0 library of approved and investigational drugs were added using the Kalypsis pin tool. Wells treated with DMSO only for 100% viability and media only for 0% viability were used as controls.
# 3. The assay plates were covered and incubated for 48 hours in a 37C, 5% CO2 incubator with controlled humidity.
# 4. After 48 hours, CellTilter-GloTM luminescent substrate mix (Promega) reagent was added to the assay plate and plates we incubated for 5 min at room temperature.
# 5. Signal was measured as median relative luminescence units on a ViewLux (PerkinElmer) multiplate reader.
# [1] Heske CM, Davis MI, Baumgart JT, Wilson K, Gormally MV, Chen L, Zhang X, Ceribelli M, Duveau DY, Guha R, Ferrer M, Arnaldez FI, Ji J, Tran HL, Zhang Y, Mendoza A, Helman LJ, Thomas CJ. Matrix Screen Identifies Synergistic Combination of PARP Inhibitors and Nicotinamide Phosphoribosyltransferase (NAMPT) Inhibitors in Ewing Sarcoma. Clin Cancer Res. 2017 Dec 1;23(23):7301-7311. doi: 10.1158/1078-0432.CCR-17-1121. Epub 2017 Sep 12. PMID: 28899971; PMCID: PMC6636827.
# Potency is the fitted concentration of half-maximal effect.
row,Structure (SMILES),Potency
1,N#Cc1ccc(Oc2ccc3c(c2)COB3O)cc1,inactive
2,CCN(CC)CCCCNc1nc2cc(Cl)c(Cl)cc2nc1-c1ccc(-c2cccs2)s1,10.5 µM (active)
3,Nc1ncnc2c1ncn2[C@@H]1O[C@H](CO)[C@@H](O)[C@@H]1O,inactive
4,CN1CCN2c3ncccc3Cc3ccccc3C2C1 (stereo not given),inactive
5,CC=C1C2C=C(C)CC1(N)c1ccc(=O)[nH]c1C2 (stereo not given),inactive
6,COc1ccc(-c2oc3c(CC=C(C)C)c(O)cc(O)c3c(=O)c2O)cc1,20.9 µM (active)
7,CN1c2ccccc2C(=O)N2CCc3c([nH]c4ccccc34)C21 (stereo not given),inactive
8,C[C@H]1O[C@@H](n2cc(F)c(=O)[nH]c2=O)[C@H](O)[C@H]1O,9.35 µM (active)
9,COC(=O)Nc1ccc(-c2nc(N3CCOCC3)c3cnn(C4CCN(C(=O)OC)CC4)c3n2)cc1,0.332 µM (active)
10,CC(O)=C(C#N)C(=O)Nc1ccc(C(F)(F)F)cc1,6.62 µM (active)
11,COc1cc2nc(-c3cc(F)ccc3O)nc(N[C@@H]3CNC[C@@H]3C(C)(C)O)c2cc1OC,23.5 µM (active)
12,Nc1ncnc2c1c(-c1cccc(OCc3ccccc3)c1)cn2C1CC(CN2CCC2)C1 (stereo not given),5.26 µM (active)
13,C=C1[C@H](n2cnc3c(=O)[nH]c(N)nc32)C[C@H](O)[C@H]1CO,inactive
14,CN(C)S(=O)(=O)c1ccc2c(c1)C(=Cc1cc3c([nH]1)CCCC3)C(=O)N2,7.43 µM (active)
15,CN(C)c1ccc(-c2nc3ncc(Cl)c(N4CCN(CC(=O)Nc5nccs5)CC4)c3[nH]2)cc1,4.18 µM (active)
16,CNC(=O)[C@H](CC1=CN=C2C=CCC=C12)NC(=O)[C@@H](CC(=O)NO)CC(C)C,inactive
17,CNC1CCC(N(Cc2cccc(-c3ccncc3)c2)C(=O)c2sc3ccccc3c2Cl)CC1 (stereo not given),26.4 µM (active)
18,N=C1SC(=Cc2ccc(-c3ccc4c(c3)C(=O)NC4=O)o2)C(=O)N1c1ccc(Br)cc1,3.32 µM (active)
19,CCNC(=O)Nc1ccc(Oc2ncnc(N)c2C=NOC)cc1Cl,18.7 µM (active)
20,CC1(C)OC2CC3C4CC(F)C5=CC(=O)C=CC5(C)C4C(O)CC3(C)[C@]2(C(=O)CO)O1 (stereo not given in full),0.0118 µM (active)

row,Structure (SMILES),Potency
1,C[C@H]1[C@H](O)O[C@@H]2O[C@@]3(C)CC[C@@H]4[C@H](C)CC[C@@H]1[C@@]24OO3,1.32 µM (active)
2,COc1ccnc(CS(=O)c2nc3ccc(OC(F)F)cc3[nH]2)c1OC (stereo not given),inactive
3,Cc1nn(Cc2ccccc2Cl)c(C)c1CN(C)CC(O)COc1ccc(Cl)cc1 (stereo not given),20.9 µM (active)
4,CC1=C(CC(=O)O)c2cc(F)ccc2C1=Cc1ccc(S(C)=O)cc1 (stereo not given),inactive
5,CC[C@]1(O)C[C@H]2CN(CCC3=c4ccccc4=N[C]3[C@@](C(=O)OC)(c3cc4c(cc3OC)N(C)[C@H]3[C@@](O)(C(N)=O)[C@H](O)[C@]5(CC)C=CCN6CC[C@]43[C@@H]65)C2)C1,0.132 µM (active)
6,O=C(c1ccc(F)c(F)c1Nc1ccc(I)cc1F)N1CC(O)([C@H]2CCCCN2)C1,20.9 µM (active)
7,Cc1cn([C@@H]2C[C@@H](O)[C@H](CO)O2)c(=O)[nH]c1=O,inactive
8,COC(=O)[C@H](c1ccccc1Cl)N1CCc2sccc2C1,inactive
9,COc1ccc(Cn2ccc3ccc(C(=O)NO)cc32)cc1,inactive
10,CC1(C)[C@H]2CC[C@]3(C)[C@@H](C(=O)C=C4[C@@H]5C[C@@](C)(C(=O)O)CC[C@]5(C)CC[C@]43C)[C@@]2(C)CC[C@@H]1O,inactive
11,COc1ccc(-c2nc3ccc(C4=NNC(=O)CC4C)cc3[nH]2)cc1 (stereo not given),inactive
12,O=C(Nc1ccccc1)Nc1ccc(-c2ccc(C(=O)[C@H]3CCC[C@H]3C(=O)O)cc2)cc1,inactive
13,N#Cc1c(N(CC(=O)O)CC(=O)O)sc(C(=O)O)c1CC(=O)O,inactive
14,CC(C)c1c(C(=O)Nc2ccccc2)c(-c2ccccc2)c(-c2ccc(F)cc2)n1CC[C@H](O)C[C@@H](O)CC(=O)O,10.5 µM (active)
15,CCC(C)SSc1ncc[nH]1 (stereo not given),23.5 µM (active)
16,CN1[C@H]2CC[C@H]1CC(OC(=O)c1c[nH]c3ccccc13)C2 (stereo not given in full),inactive
17,OC1CCC(Nc2ncc3nc(Nc4c(F)cc(F)cc4F)n([C@@H]4CCOC4)c3n2)CC1 (stereo not given in full),inactive
18,Cc1cc(OCCCS(C)(=O)=O)cc(C)c1-c1cccc(COc2ccc3c(c2)OC[C@H]3CC(=O)O)c1,18.7 µM (active)
19,O=C1C(CCC(O)c2ccc(F)cc2)C(c2ccc(O)cc2)N1c1ccc(F)cc1 (stereo not given),inactive
20,O=C1NC(=O)C(c2cnc3ccccn23)=C1c1cn2c3c(cccc13)CN(C(=O)N1CCOCC1)CC2,18.7 µM (active)
